# Test results reported in PubChem BioAssay.
# Unmarked numbers belong to inactive results. Active and inactive are the calls of the source.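 How the source made its calls: active means inhibition above the hit cutoff set in the earlier primary screen (cut at about 27% in these data); inactive means the rest.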
# Target: Protein phosphatase methylesterase 1 (Homo sapiens) (UniProt Q9Y570)
# Experiment: human PME-1 methylesterase inhibition confirmation – biochemical, fluorescence polarization, FP-Rh probe, triplicate (AID 2171);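 further: 0% = enzyme with DMSO and 100% = wells lacking PME-1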
# Conditions: recombinant PME-1, FP-Rh probe fluorescence polarization; at 5.9 µM; active compounds read high
# Chain of Protein phosphatase methylesterase 1 (Homo sapiens) (Q9Y570 whole entry, looked up): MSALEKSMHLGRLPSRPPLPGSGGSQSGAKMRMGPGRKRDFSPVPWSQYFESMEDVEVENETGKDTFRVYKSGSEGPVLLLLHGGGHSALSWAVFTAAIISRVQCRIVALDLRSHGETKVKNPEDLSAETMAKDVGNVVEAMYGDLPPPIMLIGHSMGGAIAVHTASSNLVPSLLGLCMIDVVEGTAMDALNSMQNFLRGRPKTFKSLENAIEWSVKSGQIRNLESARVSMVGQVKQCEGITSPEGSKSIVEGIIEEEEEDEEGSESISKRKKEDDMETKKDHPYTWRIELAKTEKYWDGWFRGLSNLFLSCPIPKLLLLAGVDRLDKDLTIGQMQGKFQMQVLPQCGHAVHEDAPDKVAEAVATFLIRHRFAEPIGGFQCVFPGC
row,Compound,inhibition
1,O=C1CN(C(=O)c2ccccc2F)C(c2ccccc2)c2cc(F)ccc2N1 (stereo not given),16.4%
2,COc1cc2nc(Nc3ccc(C)c(Cl)c3)nc(N)c2cc1OC,49.4% (active)
3,N#CC(C#N)=NNc1ccc(S(=O)(=O)N2CCCCC2)cc1,14.8%
4,O=C(O)c1ccccc1N/N=C/c1cc(Br)cc(Br)c1O,43.7% (active)
5,Cc1nn(-c2ccccc2)c2sc(-c3n[nH]c(=S)o3)cc12,43.8% (active)
6,CCCCOC(=O)c1ccc(NC(=O)Nc2ccc(OC)c(OC)c2)cc1,14.7%
7,O=C(O)c1ccc(N/N=C/c2cn(Cc3ccccc3F)c3ccccc23)cc1,93.4% (active)
8,O=C(CCCSc1ccccc1)Nc1nc(-c2ccco2)c(-c2ccco2)s1,6.79%
9,Cn1c2ccccc2c2cc(/C=N/NC(=O)c3ccc(O)cc3O)ccc21,23%
10,CCOc1cc(N(CC)CC)ccc1/C=C(/C#N)c1nc2ccccc2[nH]1,8.91%
11,Cc1ccc(-c2c(C(=O)N/N=C/c3c[nH]c4ccccc34)nnn2-c2nonc2N)cc1,21.9%
12,CCOC(=O)C(C)On1c(-c2ccccc2)nc2ccc([N+](=O)[O-])cc21 (stereo not given),34.2% (active)
13,CCOc1cc(/C=C2\N=C(SCC)SC2=O)cc([N+](=O)[O-])c1OC(C)=O,47.5% (active)
14,Cn1c(=O)c(Nc2ccc(O)cc2)c2c3c(cccc31)C(=O)c1ccccc1-2,36% (active)
15,CCOc1cc(CNc2ccc(O)cc2)ccc1OCc1ccc(Cl)cc1Cl,13.2%
